Assay [1] can be described thus: TOX21_p53_BLA_p2_viability: Viability Assessment in the Tox21 HCT-116 p53 Agonism Beta-lactamase Assay, Phase 2 (AID 2283591).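 Note: compound exposure lasted 16 h at 37 °C; actives lower the ATP signal meaning cytotoxicity.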 Summed up:
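HCT116 p53-bla cells, 4000/well, dosed after 5 h plating (217-fold dilution of DMSO stocks) and incubated 16 h at 37C. Viability taken as cellular ATP by CellTiter-Glo luminescence after 30 min RT; signal loss marks cytotoxicity.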

For assay [2], the target named is Cellular tumor antigen p53 (Homo sapiens) (UniProt P04637). Briefly: TOX21_p53_BLA_p2_ratio: Tox21 HCT-116 p53 Agonism Beta-lactamase Assay, Ratio, Phase 2 (AID 2283592). In short, it runs like this:
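Cleaved-to-uncleaved substrate ratio (460 vs 530 nm) measured in HCT116 cells with an inducible beta-lactamase reporter linked to p53 activity. Compounds incubated 16 h at 37C before 2 h room-temperature CCF4-AM loading.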

The target is the same in assay [3]. Kind of assay: TOX21_p53_BLA_p3_ratio: Tox21 HCT-116 p53 Agonism Beta-lactamase Assay, Ratio, Phase 3 (AID 2283596). Summed up:
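Cells were seeded at 4000/well, rested 5 h at 37C, then dosed with DMSO compound solutions (217-fold dilution) for 16 h. CCF4-AM substrate was loaded for 2 h at room temperature, and the 460/530 nm emission ratio was fitted for gain of signal versus DMSO.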

A short description of assay [4]: TOX21_p53_BLA_p5_viability: Viability Assessment in the Tox21 HCT-116 p53 Agonism Beta-lactamase Assay, Phase 5 (AID 2283600). Summed up: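 Viability is taken from cellular ATP content, measured by luciferase luminescence in the same wells after the beta-lactamase ratio read. Cells are seeded at 4000 per well and exposed to DMSO-dissolved compounds, diluted 217-fold, for 16 h.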

In assay [5] the target is Cellular tumor antigen p53 (Homo sapiens) (UniProt P04637). Kind of assay: TOX21_p53_BLA_p4_ratio: Tox21 HCT-116 p53 Agonism Beta-lactamase Assay, Ratio, Phase 4 (AID 2283601). In short, it runs like this:
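HCT-116 p53 beta-lactamase reporter cells (4000/well) preincubated 5 h, then compound (217-fold dilution of DMSO stock) for 16 h at 37C. CCF4-AM substrate added 2 h at room temperature; 460/530 nm emission ratio fitted upward versus DMSO.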

For assay [6] the target is unchanged. Briefly: TOX21_p53_BLA_p5_ratio: Tox21 HCT-116 p53 Agonism Beta-lactamase Assay, Ratio, Phase 5 (AID 2283599). In short, it runs like this: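 HCT-116 p53-bla cells (4000/well) plated 5 h, dosed with compound (217-fold DMSO dilution) for 16 h at 37 C; CCF4-AM substrate 2 h at room temperature. Activity is the 460/530 nm emission ratio (405 nm excitation), fitted in gain-of-signal direction versus DMSO.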

For assay [7], the target named is PGR (gene 5241) (UniProt P06401). Kind of assay: TOX21_PR_BLA_Followup_Antagonist_ratio: Tox21 HEK293 Progesterone Receptor (PR) Antagonism Beta-lactamase Follow-Up Assay, Ratio (AID 2283934).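 Note: PR-UAS-bla HEK293T cells stimulated with 1 nM R5020 agonist for 16 hr.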 In short, it runs like this: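 Measured in PR-UAS-bla HEK293T cells co-treated with compound and 1 nM promegestone for 16 hr; beta-lactamase ratio read after 2 h FRET substrate loading, with parallel CellTiter-Glo cytotoxicity.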

A short description of assay [8]: TOX21_PR_BLA_Followup_Agonist_viability: Viability Assessment in the Tox21 HEK293 Progesterone Receptor (PR) Agonism Beta-lactamase Follow-Up Assay (AID 2283935).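 Note: signal loss means lower viability so actives are cytotoxic.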 In short, it runs like this:
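Viability is read as CellTiter-Glo luminescence, where loss of signal indicates cytotoxicity. The cells are PR-UAS-bla HEK293T given compounds for 16 hr at 37C and 5% CO2, in the same wells used for the bla readout.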

Assay [9] in a line: TOX21_PR_BLA_Followup_Antagonist_viability: Viability Assessment in the Tox21 HEK293 Progesterone Receptor (PR) Antagonism Beta-lactamase Follow-Up Assay (AID 2283936).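 Note: cells exposed to compound with R5020 agonist for 16 h; hits lower the luminescence signal meaning cytotoxicity.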 Summed up: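 PR-UAS-bla HEK293T cells in medium with 2% charcoal-stripped FBS were treated with compounds plus R5020 for 16 hr at 37C. After the beta-lactamase read, CellTiter-Glo was added to the same wells and luminescence read after 30 min at room temperature.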

Assay [10] addresses PGR (gene 5241) (UniProt P06401). Kind of assay: TOX21_PR_LUC_Followup_Agonist: Tox21 HEK293 Progesterone Receptor (PR) Agonism Luciferase Follow-Up Assay (AID 2283937; active = hit-call score of the fitted dose curve at least 0.9, where 1 is the maximum; inactive = score below 0.9). Summed up:
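In HEK293 cells stably expressing PR-A with a luciferase reporter, compounds were incubated 16 h at 37C, and induced luminescence was quantified with ONE-Glo, multiplexed with cell viability.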

For assay [11] the target is unchanged. Briefly: TOX21_PR_LUC_Followup_Antagonist: Tox21 HEK293 Progesterone Receptor (PR) Antagonism Luciferase Follow-Up Assay (AID 2283938).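 Note: curve fitted upward as signal gain over DMSO baseline despite antagonist label.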 In short, it runs like this: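 A follow-up to the PR bla screen using HEK293-PR-A-luc cells, multiplexed with cell viability to flag cytotoxicity. Reporter luminescence after 16 h compound exposure was analysed relative to DMSO.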

A short description of assay [12]: TOX21_PR_LUC_Followup_Antagonist_viability: Viability Assessment in the Tox21 HEK293 Progesterone Receptor (PR) Antagonism Luciferase Follow-Up Assay (AID 2283940). In short, it runs like this:
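Loss of CellTiter-Glo ATP signal indicates cytotoxicity in HEK293-PR-A-luc cells grown in 10% charcoal-stripped FBS medium, seeded 3,000 per well and incubated 16 h with compound at 37C.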

Assay [13] is described as follows: TOX21_PR_LUC_Followup_Agonist_viability: Viability Assessment in the Tox21 HEK293 Progesterone Receptor (PR) Agonism Luciferase Follow-Up Assay (AID 2283941).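 Note: loss of signal means cytotoxicity so actives lower viability.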 In short, it runs like this: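 Seeding: HEK293-PR-A-luc, 3,000 cells/well, 5 h at 37C. Treatment: compound in DMSO, 16 h, 37C. Read: CellTiter-Glo ATP luminescence, signal loss taken as lower viability.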

Records with an inconclusive call do not appear. Activity calls are given as the source filed them. Rule for the calls, unless noted: active = hit-call score of the fitted dose curve at least 0.9, where 1 is the maximum; inconclusive = response in the unintended direction; inactive = score below 0.9.

PGR (gene 5241), sequence (P06401 whole entry, looked up): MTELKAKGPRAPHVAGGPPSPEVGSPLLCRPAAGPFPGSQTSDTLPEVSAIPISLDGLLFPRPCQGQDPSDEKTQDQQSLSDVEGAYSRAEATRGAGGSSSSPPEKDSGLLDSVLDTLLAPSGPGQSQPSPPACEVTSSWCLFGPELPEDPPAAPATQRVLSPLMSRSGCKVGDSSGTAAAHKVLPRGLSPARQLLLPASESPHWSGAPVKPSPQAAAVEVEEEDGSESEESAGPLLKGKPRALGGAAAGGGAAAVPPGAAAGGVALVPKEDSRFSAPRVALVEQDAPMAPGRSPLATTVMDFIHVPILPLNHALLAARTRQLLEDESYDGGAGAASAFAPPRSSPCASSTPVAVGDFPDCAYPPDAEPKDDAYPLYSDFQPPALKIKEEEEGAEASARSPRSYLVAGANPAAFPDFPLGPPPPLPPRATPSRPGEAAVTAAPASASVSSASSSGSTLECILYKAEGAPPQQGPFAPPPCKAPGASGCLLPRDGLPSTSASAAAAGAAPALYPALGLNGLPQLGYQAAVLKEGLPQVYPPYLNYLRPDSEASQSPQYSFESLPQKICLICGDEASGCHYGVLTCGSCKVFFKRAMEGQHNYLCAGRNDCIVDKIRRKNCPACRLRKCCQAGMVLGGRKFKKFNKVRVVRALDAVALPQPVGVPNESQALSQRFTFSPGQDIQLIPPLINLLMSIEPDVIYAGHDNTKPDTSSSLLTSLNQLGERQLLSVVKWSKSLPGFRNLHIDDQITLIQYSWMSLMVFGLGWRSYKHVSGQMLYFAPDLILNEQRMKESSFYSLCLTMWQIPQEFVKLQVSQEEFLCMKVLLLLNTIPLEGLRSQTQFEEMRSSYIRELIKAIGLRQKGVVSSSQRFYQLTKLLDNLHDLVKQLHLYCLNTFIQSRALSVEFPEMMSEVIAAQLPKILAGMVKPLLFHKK
Cellular tumor antigen p53 (Homo sapiens), sequence (P04637 whole entry, looked up): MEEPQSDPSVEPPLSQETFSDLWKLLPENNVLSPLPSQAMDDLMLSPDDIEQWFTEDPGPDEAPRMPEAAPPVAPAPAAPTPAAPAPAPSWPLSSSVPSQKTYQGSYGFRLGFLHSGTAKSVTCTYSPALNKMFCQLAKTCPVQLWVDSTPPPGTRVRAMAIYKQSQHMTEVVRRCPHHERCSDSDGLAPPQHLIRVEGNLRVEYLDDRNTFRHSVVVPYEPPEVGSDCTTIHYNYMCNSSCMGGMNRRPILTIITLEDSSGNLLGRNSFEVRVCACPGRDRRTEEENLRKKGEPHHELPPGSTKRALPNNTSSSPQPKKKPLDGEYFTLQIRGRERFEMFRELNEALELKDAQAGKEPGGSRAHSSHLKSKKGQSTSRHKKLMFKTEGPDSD

On to `O=C(Cn1ccnc1[N+](=O)[O-])NCc1ccccc1`, for which the outcome in [1], in [2], in assay [3], in assay [4] and in assay [5] was inactive.

Regarding `CO/N=C(\C(=O)N[C@@H]1C(=O)N2C(C(=O)[O-])=C(C[n+]3cccc4c3CCC4)CS[C@H]12)c1csc(N)n1`, the molecule was called inactive in [1], in [2], in [3], in [4] and in assay [5].

On to `COc1ccc(C)cc1`, for which the outcome in assay [1], in assay [2], in [3] and in assay [4] was inactive.

On to `C[C@]12C=CC(=O)C=C1CC[C@@H]1[C@@H]2[C@@H](O)C[C@@]2(C)[C@H]1CC[C@]2(O)C(=O)COC(=O)CCC(=O)O`, for which the outcome in [1], in [2], in assay [3], in assay [6] and in assay [5] was inactive.

Turning to `O=C(O)c1ccc[n+]([O-])c1`, the molecule was called inactive in assay [1], in assay [2], in [3], in assay [4] and in assay [5].

By AC50 is commonly meant the concentration giving half of the maximal activity seen. On to `CCn1c2ccccc2c2cc([N+](=O)[O-])ccc21`, for which the molecule was classed as inactive in assay [1], in [2], in assay [3], in assay [6], in assay [5] and in [8]. Also, the outcome (in assay [9]; with PGR (gene 5241) [10]; in assay [12]; in assay [13]) was inactive. For the same molecule, the AC50 with PGR (gene 5241) [7] is 6.29 µM (active); in the assay with PGR (gene 5241) [11], 8.06 µM (active).

On to `Cc1cn([C@H]2C[C@H](F)[C@@H](CO)O2)c(=O)[nH]c1=O`, for which the result in assay [1], in assay [2], in assay [3], in assay [4] and in [5] was inactive.

For `Cc1cccc([N+](=O)[O-])c1C(=O)O`, the molecule was classed as inactive in assay [1], in assay [2], in [3], in [6] and in [5].

For `O=S(=O)(O)CCN1CCN(CCO)CC1`, the result in assay [1], in [2], in [3], in assay [4] and in assay [5] was inactive.

Take `c1ccc2c(c1)OCC(CN1CCCCC1)O2` (stereo not given): the outcome in assay [1], in [2], in [3], in assay [6] and in assay [5] was inactive.

Take `NC(=O)N[C@@H](CCC(=O)O)C(=O)O`: the call in assay [1], in assay [2], in assay [3], in [6] and in [5] was inactive.

As to `Oc1ccc(O)c2c(O)cccc12`, the molecule was classed as inactive in [1], in assay [2], in assay [3], in assay [4] and in [5].

As to `N#Cc1c(N(CC(=O)O)CC(=O)O)sc(C(=O)O)c1CC(=O)O`, the outcome in assay [1], in [2], in assay [3], in assay [6] and in [5] was inactive.

Turning to `O=C(NCC(O)CO)c1c(I)c(C(=O)NCC(O)CO)c(I)c(N(CCO)C(=O)CO)c1I` (stereo not given), the call in [1], in [2], in assay [3], in [4] and in [5] was inactive.

Regarding `CCCNC(C)C(=O)Nc1c(C)csc1C(=O)OC` (stereo not given), the result in [1], in assay [2], in assay [3] and in assay [4] was inactive.

With `Cc1cccc(Br)c1`, the molecule was called inactive in [1], in assay [2], in assay [3], in assay [6] and in [5].

With `N[C@@H](C(=O)N[C@@H]1C(=O)N2C(C(=O)O)=C(Cl)CS[C@H]12)c1ccccc1`, the call in assay [1], in assay [2], in assay [3], in [4] and in assay [5] was inactive.

In the case of `CC(=O)Oc1cccc(C)c1`, the molecule was classed as inactive in assay [1], in assay [2], in assay [3], in assay [4] and in assay [5].
